Assay [1] is described as follows: qHTS assay to identify small molecule antagonists of the glucocorticoid receptor (GR) signaling pathway - cell viability counter screen (AID 720693). Also: nearly all actives have a fitted effect of over 55% in size. Also: potency is read from the fitted curve at half-maximal effect. For orientation: qHTS replaces the single test concentration by a dilution series.
Assay [2] can be described thus: qHTS assay for identifying genotoxic compounds that show differential cytotoxicity against isogenic chicken DT40 cell lines with known DNA damage response pathways - wild type cell line (AID 743012). Also: nearly all actives have a fitted effect of over 60% in size. Also: potency is read from the fitted curve at half-maximal effect. An outline of the steps:
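Luminescent ATP viability signal (CellTiter-Glo, 30 min RT) recorded after wild type DT40 cells were incubated with compounds for 40 h at 37 C/5% CO2.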

A short description of assay [3]: qHTS assay for identifying genotoxic compounds that show differential cytotoxicity against isogenic chicken DT40 cell lines with known DNA damage response pathways - Rev3 mutant cell line (AID 743014). Also: nearly all actives have a fitted effect of over 55% in size. Also: potency is read from the fitted curve at half-maximal effect.
Assay [4] can be described thus: qHTS assay for identifying genotoxic compounds that show differential cytotoxicity against isogenic chicken DT40 cell lines with known DNA damage response pathways - Rad54/Ku70 mutant cell line (AID 743015). Also: nearly all actives have a fitted effect of over 60% in size. Also: potency is read from the fitted curve at half-maximal effect.
Assay [5] can be described thus: qHTS assay to identify small molecule antagonists of the androgen receptor (AR) signaling pathway - cell viability counter screen (AID 743033; also: nearly all actives have a fitted effect of over 45% in size; also: potency is read from the fitted curve at half-maximal effect).
Assay [6] can be described thus: qHTS assay to identify small molecule antagonists of the androgen receptor (AR) signaling pathway using the MDA cell line - cell viability counter screen (AID 743041; also: nearly all actives have a fitted effect of over 45% in size; also: potency is read from the fitted curve at half-maximal effect). An outline of the steps:
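In this qHTS counter assay, fluorescence intensity after CellTiter-Fluor addition indicated viability of MDA-kb2 AR-luc cells given compounds and R1881 for 16 h at 37C.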

The nature of assay [7]: qHTS assay to identify small molecule antagonists of the thyroid receptor (TR) signaling pathway - cell viability counter screen (AID 743064). Also: nearly all actives have a fitted effect of over 50% in size. Also: potency is read from the fitted curve at half-maximal effect. An outline of the steps:
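In rat pituitary GH3.TRE-Luc reporter cells co-exposed to compound and 1 nM T3 for 23.5 h, cytotoxicity was assessed with CellTiter-Fluor in the same wells, read by fluorescence.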

Assay [8] deals with Androgen receptor (Homo sapiens) (UniProt P10275). The experiment in a line: qHTS assay to identify small molecule antagonists of the androgen receptor (AR) signaling pathway (AID 743035; active = well fitted inhibition curve with a large enough effect in the signal ratio in the repeat runs, not every such curve was filed as active; the % refers to the signal ratio). An outline of the steps:
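Quantitative HTS of the Tox21 10K library used HEK293 AR-UAS-bla cells stimulated with R1881 alongside compound for 16 h at 37C, followed by beta-lactamase FRET detection (LiveBLAzer B/G, 2 h, RT).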

The target is the same in assay [9]. The experiment in a line: qHTS assay to identify small molecule agonists of the androgen receptor (AR) signaling pathway using the MDA cell line (AID 743040; also: nearly all actives have a fitted effect of over 20% in size). An outline of the steps: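 Cell-based luciferase reporter: MDA-kb2, MMTV promoter (AR + GR response elements). 16 h compound exposure at 37C; ONE-Glo, 30 min RT, luminescence.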
Assay [10] shares this target. The experiment in a line: qHTS assay to identify small molecule antagonists of the androgen receptor (AR) signaling pathway using the MDA cell line (AID 743042; also: nearly all actives have a fitted effect of over 55% in size). The method in brief:
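MDA-kb2 cells (human breast carcinoma, stably carrying an MMTV-luciferase reporter responsive to AR and GR) were plated at 3,000 cells/well and preincubated 5 hr at 37C, then given compound plus R1881 agonist for 16 h. ONE-Glo luminescence was read.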

The record followed here is PubChem BioAssay (Tox21).

“And” between values parts separate entries of the source, which are not always exact repeats. Equal values may be shown once. Results filed as inconclusive are left out. A structure can be active in one record and inactive in another. The source made the active and inactive calls. Unless noted, calls follow the shape of the dose curve; as a rule, active = well fitted curve in the direction sought with a large enough effect in the repeat runs; inconclusive = weak or mixed curves; inactive = no such curve, though single readings can be large; an effect the other way counts as inactive or inconclusive.

Chain of Androgen receptor (Homo sapiens) (P10275 whole entry, looked up): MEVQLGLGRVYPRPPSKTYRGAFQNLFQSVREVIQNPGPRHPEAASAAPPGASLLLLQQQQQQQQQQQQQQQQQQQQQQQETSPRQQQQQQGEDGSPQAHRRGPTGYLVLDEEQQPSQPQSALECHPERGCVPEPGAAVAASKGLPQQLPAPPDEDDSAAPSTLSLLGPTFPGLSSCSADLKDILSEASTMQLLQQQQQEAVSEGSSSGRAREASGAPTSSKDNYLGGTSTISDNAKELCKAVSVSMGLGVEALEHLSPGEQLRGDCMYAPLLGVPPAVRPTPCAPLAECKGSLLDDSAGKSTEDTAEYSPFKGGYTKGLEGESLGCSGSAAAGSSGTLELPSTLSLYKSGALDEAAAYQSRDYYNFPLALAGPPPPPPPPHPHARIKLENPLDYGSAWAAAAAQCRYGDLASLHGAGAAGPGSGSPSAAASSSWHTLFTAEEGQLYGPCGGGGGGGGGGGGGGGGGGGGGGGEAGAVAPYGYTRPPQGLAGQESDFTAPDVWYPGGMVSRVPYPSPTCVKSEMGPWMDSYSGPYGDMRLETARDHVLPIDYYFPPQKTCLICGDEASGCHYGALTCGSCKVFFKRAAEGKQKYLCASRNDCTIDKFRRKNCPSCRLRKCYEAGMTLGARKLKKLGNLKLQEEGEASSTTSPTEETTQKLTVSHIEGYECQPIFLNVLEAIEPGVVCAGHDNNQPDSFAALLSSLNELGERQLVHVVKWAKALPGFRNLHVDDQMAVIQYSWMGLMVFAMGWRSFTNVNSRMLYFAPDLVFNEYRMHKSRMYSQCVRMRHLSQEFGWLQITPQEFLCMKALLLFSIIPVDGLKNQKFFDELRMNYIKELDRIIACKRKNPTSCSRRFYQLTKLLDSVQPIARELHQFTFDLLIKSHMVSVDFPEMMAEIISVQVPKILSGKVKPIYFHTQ

For the compound `COCC(=O)N(c1c(C)cccc1C)N1CCOC1=O`, the Potency entry in assay [1], in assay [2], in assay [3], in assay [4], in [5] and in assay [6] was “inactive” each time. For the same compound, in assay [7], the Potency entry is “inactive”.
Take `Nc1ccccc1Cl`: the Potency result in [1], in [2], in [3], in assay [4], in assay [8] and in [9] was “inactive” in each case. For the same compound, the Potency result in assay [6] is “inactive”. The result in assay [10] was inactive.
Consider `[O]=[Cd]`, for which the Potency result in [1], in assay [2], in assay [3], in assay [4], in assay [5] and in [6] was “inactive” in each case. For the same compound, the Potency entry in assay [7] was “inactive”.
As to `CNC(=O)Oc1c(C(C)(C)C)cc(C)cc1C(C)(C)C`, the Potency entry in assay [1], in [2], in assay [3], in assay [5], in [8] and in assay [9] was “inactive” each time. Also, the Potency result in assay [6] and in assay [7] was “inactive” in each case. Further, the outcome in assay [10] was inactive.
Take `CCS(=O)(=O)CCSP(=O)(OC)OC`: the Potency result in assay [1], in assay [5], in assay [6] and in assay [7] was “inactive” in each case. The Potency in assay [2] is 61.1 µM (active); in [3], 38.6 µM (active); in [4], 48.6 µM (active).
`CC1CN1P(=O)(N1CC1C)N1CC1C` (centres undefined): the Potency entry in assay [1], in assay [2], in assay [3], in assay [5], in [6] and in assay [7] was “inactive” in each case.
As for `Fc1ccc(C2(Cn3cncn3)OC2c2ccccc2Cl)cc1` (centres undefined), the Potency entry in assay [1], in [6] and in assay [7] was “inactive” in each case. Moreover, the values for the Potency in [2], in assay [3] and in [4] were 15.4 µM (active), 34.4 µM (active) and 27.3 µM (active), respectively.
On to `CC(C)NCC(O)c1ccc(N)c(C#N)c1` (centres undefined), for which the Potency entry in assay [1], in assay [2], in [3], in assay [4], in assay [6] and in assay [7] was “inactive” each time.
With `Nc1cc(Cl)ccc1O`, the Potency result in assay [1], in assay [5] and in assay [6] was “inactive” each time. Moreover, the Potency in assay [2] is 14.9 µM (active); in assay [3] it was 14.9 µM (active); in assay [4], 9.37 µM (active); in [7] it was 23.5 µM (active).
On to `C[C@@H]1CN(C2CCC(C#N)(c3ccc(F)cc3)CC2)CC[C@]1(C(=O)O)c1ccccc1` (some centres undefined), for which the Potency entry in [1], in [2], in [3], in assay [4], in assay [5] and in [6] was “inactive” throughout. Moreover, the Potency result in [7] is “inactive”.
Consider `O=NN1CCN(N=O)CC1`, for which the Potency result in [1], in assay [2], in assay [3], in assay [4], in assay [5] and in assay [6] was “inactive” each time. In addition, the Potency result in [7] is “inactive”.
As to `CCC#N`, the Potency entry in assay [1], in assay [2], in [3], in assay [4], in assay [6] and in assay [7] was “inactive” in each case.
`CNC(=O)Oc1cccc(C(C)C)c1`: the Potency entry in [1], in assay [2], in [3], in assay [5], in [6] and in assay [7] was “inactive” in each case.
As for `Oc1c(Cl)cccc1Cl`, the Potency result in assay [1], in assay [2], in [3], in assay [5], in assay [6] and in assay [7] was “inactive” each time.
Regarding `O=C1OC(=O)C2C1C1(Cl)C(Cl)=C(Cl)C2(Cl)C1(Cl)Cl` (centres undefined), the Potency result in assay [1], in assay [2], in assay [3], in assay [4], in [6] and in [7] was “inactive” each time.
Consider `CCN(Cc1ccc(Cl)nc1)/C(=C/[N+](=O)[O-])NC`, for which the Potency entry in assay [1], in [2], in assay [4], in [5], in assay [6] and in [7] was “inactive” in each case.
In the case of `C(CCOCC1CO1)COCC1CO1` (centres undefined), the Potency result in assay [1], in assay [6] and in assay [7] was “inactive” in each case. Besides, the Potency in assay [2] is 12 µM (active); in [3] it was 1.07 µM (active).
As to `CC(=O)Nc1cc([As](=O)(O)O)ccc1O`, the Potency entry in assay [1], in assay [2], in assay [4], in assay [6] and in [7] was “inactive” each time.
For the compound `O=c1oc2ccccc2c(O)c1C1CCCc2ccccc21` (centres undefined), the Potency result in assay [1], in assay [2], in assay [3] and in assay [6] was “inactive” in each case.
`CCN(CC)CCOC(=O)C(C)(c1ccccc1)c1ccccc1`: the Potency result in assay [1], in [5] and in [6] was “inactive” in each case. Moreover, the values for the Potency in assay [2], in assay [4] and in assay [7] were 8.41 µM (active), 23.7 µM (active) and 26.6 µM (active), respectively.
In the case of `Cc1cc(C)c(C(=O)P(=O)(C(=O)c2c(C)cc(C)cc2C)c2ccccc2)c(C)c1`, the Potency result in assay [1], in assay [2], in [4], in assay [5], in assay [6] and in assay [7] was “inactive” each time.
Turning to `C[C@H]1CCC[C@H](O)CCCCCc2cc(O)cc(O)c2C(=O)O1`, the Potency entry in assay [1] and in [5] was “inactive” each time. Besides, the Potency in assay [2] is 18.8 µM (active) and 61.6 µM (active); in [4] it was 16.8 µM (active) and 43.6 µM (active); in assay [7], “inactive and 54.9 µM (active)”.
`CNC(=O)N(C)c1nc2ccccc2s1`: the Potency entry in [1], in assay [2], in assay [4], in [9], in assay [6] and in assay [7] was “inactive” in each case. Further, the outcome in assay [10] was inactive.
`COc1ccc(C(=O)N2CCCC2=O)cc1`: the Potency entry in assay [1], in assay [2], in assay [4], in assay [6] and in assay [7] was “inactive” in each case. In addition, in assay [5], the Potency was 0.0085 µM (active).
Take `Nc1cc2c3c(c1)C(c1ccccc1)=N[C@@H](NC(=O)c1cccnc1)C(=O)N3CC2`: the Potency entry in assay [1], in [2], in assay [4], in [5], in assay [6] and in assay [7] was “inactive” throughout.
With `COC(=O)c1ccccc1S(=O)(=O)NC(=O)Nc1nc(C)cc(C)n1`, the Potency entry in [1], in assay [2], in assay [4], in assay [5], in [6] and in assay [7] was “inactive” in each case.
On to `COc1cccc2c1cc([N+](=O)[O-])c1c(C(=O)O)cc3c(c12)OCO3`, for which the Potency in [1] is 12.3 µM (active); in [2] it was 0.77 µM (active); in assay [3], 0.137 µM (active); in assay [6], 34.4 µM (active); in assay [7], 3.06 µM (active).
As to `CC(N)=S`, the Potency result in [1], in [2], in assay [4], in assay [5], in assay [6] and in [7] was “inactive” throughout.
Consider `CC(C)COP(=O)(OCC(C)C)OCC(C)C`, for which the Potency entry in assay [1], in assay [2], in assay [4], in assay [5], in [6] and in assay [7] was “inactive” in each case.
Regarding `CCOP(=O)(OCC)OP(=O)(OCC)OCC`, the Potency result in [1], in [2], in assay [4], in assay [5], in [8] and in assay [9] was “inactive” throughout. In addition, the Potency result in assay [6] and in [7] was “inactive” in each case. Also, the outcome in [10] was inactive.
For `CCS(=O)(=O)C(C)(C)S(=O)(=O)CC`, the Potency result in assay [1], in assay [2], in assay [3], in [6] and in assay [7] was “inactive” in each case.
Consider `CCCCP(CCCC)CCCC`, for which the Potency result in assay [1], in [2], in [4], in assay [6] and in [7] was “inactive” in each case.
